Shown are actives, neighbours in structure and some others; about 2.9% of the full set was active somewhere.
ADAM10 inh: human ADAM10 inhibitors, primary screen, biochemical, QFRET, HTS | Disintegrin and metalloproteinase domain-containing protein 10 (Homo sapiens), O14672 | recombinant ADAM10, EDANS/DABCYL FRET peptide cleavage, 3 h | inhibition, % at 7 µM | 370,000 tested, 0.62% active;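 active = inhibition above a per-campaign cutoff equal to the mean of compounds falling between control-based bounds plus 3 SD, cut at about 20% in these data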
PLC-beta3 inh: human PLC-beta3 inhibitors, primary screen, biochemical, fluorescence; inhibition, % at 12.2 µM; 370,000 tested, 0.18% active; AID 720704, 2013; Purified PLC-beta3, fluorogenic substrate; 1-phosphatidylinositol 4,5-bisphosphate phosphodiesterase beta-3 (Homo sapiens), Q01970; in the data active = inhibition above about 11%
KLK7 zymogen act: proKLK7 zymogen activators, primary screen, biochemical, fluorescence intensity. Kallikrein-7 (Homo sapiens), P49862. purified proKLK7, EDANS-DABCYL substrate fluorescence; 100% is mature enzyme control, 0% vehicle. activation, % at 7 µM. 370,000 tested, 0.9% active;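 active = activation above the mean of all tested compounds plus 3 SD, computed per campaign excluding outliers beyond control limits, cut at about 13% in these data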
ADAM17 inh: ADAM17 inhibitors, primary screen, biochemical, QFRET; recombinant ADAM17, EDANS/DABCYL FRET peptide cleavage; inhibition, % at 6.95 µM; 370,000 tested, 0.83% active;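 active = inhibition above the mean of compounds lying between control limits plus 3 SD, set per campaign, cut at about 8.5% in these data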
Target sequence (P78536 215-824 limits assumed): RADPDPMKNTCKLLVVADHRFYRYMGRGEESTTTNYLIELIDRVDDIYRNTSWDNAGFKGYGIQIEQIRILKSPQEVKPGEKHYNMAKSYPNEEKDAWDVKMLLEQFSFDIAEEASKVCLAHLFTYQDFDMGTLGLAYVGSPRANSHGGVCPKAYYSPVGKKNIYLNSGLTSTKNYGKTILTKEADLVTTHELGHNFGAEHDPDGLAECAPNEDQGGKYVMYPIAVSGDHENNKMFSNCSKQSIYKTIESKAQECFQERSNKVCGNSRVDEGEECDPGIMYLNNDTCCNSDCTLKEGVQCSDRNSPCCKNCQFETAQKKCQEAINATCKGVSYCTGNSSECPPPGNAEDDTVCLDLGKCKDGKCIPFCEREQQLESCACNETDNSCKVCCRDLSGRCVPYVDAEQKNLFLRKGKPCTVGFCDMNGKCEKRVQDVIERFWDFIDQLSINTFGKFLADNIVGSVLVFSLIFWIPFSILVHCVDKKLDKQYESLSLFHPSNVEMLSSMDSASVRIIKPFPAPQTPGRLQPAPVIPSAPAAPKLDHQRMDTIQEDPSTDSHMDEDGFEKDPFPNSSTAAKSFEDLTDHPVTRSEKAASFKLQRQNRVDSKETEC
PLCg1 inh: PLC-gamma1 enzyme inhibitors, primary screen, biochemical, fluorescence, purified enzyme. 1-phosphatidylinositol 4,5-bisphosphate phosphodiesterase gamma-1 (Homo sapiens), P19174. fluorogenic substrate. inhibition, % at 12.2 µM. 370,000 tested, 0.84% active. AID 720700, 2013
ADAM10 counter: ADAM10 inhibitors, counter-screen for ADAM17 exosite inhibitor project, biochemical, FRET, human ADAM10. shares compounds with ADAM17 inh. recombinant ADAM10, EDANS/DABCYL FRET peptide cleavage, 3 h. inhibition, % at 6.95 µM. 2,900 tested, 47% active. AID 743256, 2014;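 active = mean inhibition over the triplicate runs exceeds the activity threshold set in the earlier primary screen, cut at about 20% in these data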
ADAM17 confirm: ADAM17 inhibitors, hit retest, confirmation, biochemical, QFRET peptide cleavage; shares compounds with ADAM17 inh; recombinant ADAM17, EDANS/DABCYL QFRET peptide cleavage; inhibition, % at 6.95 µM; 2,900 tested, 65% active;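 active = mean inhibition across replicates above the hit cutoff set in the primary screen, cut at about 8.5% in these data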
PLCg1 ctr: PLC-gamma1 enzyme inhibitors, counter-screen for PLC-beta3 inhibitor project, biochemical, fluorescence; purified PLC-gamma1, fluorogenic substrate; 3,300 tested, 3.1% active; shares compounds with PLCg1 inh; inhibition, % at 12.3 µM; AID 743258, 2014
PLCb3 confirm: PLC-beta3 inhibitor confirmation, biochemical, fluorescence, purified enzyme; AID 743261, 2014; shares compounds with PLCg1 inh; fluorogenic substrate fluorescence; 3,300 tested, 1% active; inhibition, % at 12.3 µM; in the data active = inhibition above about 11%
Of the large screens only hits and unclear results are named; the others gave an inactive call (follow-up assays come after a bar, where shown). Rule as the data show it, unless noted: active = inhibition above about 9.5%; inactive = the rest.

COc1cc(/C=N\NC(=O)c2ccccc2F)ccc1Oc1ccc([N+](=O)[O-])cn1	ADAM17 inh 10.0, PLCg1 inh 9.6 | ADAM10 counter inactive | ADAM17 confirm inactive | PLCg1 ctr inactive | PLCb3 confirm inactive
O=C1c2ccccc2C(c2nnnn2-c2ccc3c(c2)OCCO3)N1C1CC1 (stereo not given)	none
Cc1ccc(NC(=O)CSc2nnc(C)n2C2CC2)cc1S(=O)(=O)N1CCOCC1	none
CNS(=O)(=O)c1cccc(C(=O)OCC(=O)NC2CCCC2)c1	ADAM17 inh 8.9, PLCg1 inh 9.6 | ADAM10 counter inactive | ADAM17 confirm inactive | PLCg1 ctr inactive | PLCb3 confirm inactive
COc1ccc(-c2cn[nH]c2N)cc1	ADAM17 inh 8.8, PLCg1 inh 12 | ADAM10 counter inactive | ADAM17 confirm inactive | PLCg1 ctr inactive | PLCb3 confirm inactive
O=C(NCCc1ccccc1)OCc1cn(Cc2cccc(F)c2F)nn1	none
CCC(C)NC(=O)CNc1nnnn1-c1ccccc1 (stereo not given)	none
CNC(C#Cc1ccccc1)c1ccccc1C(F)(F)F (stereo not given)	none (no result: KLK7 zymogen act)
CC(C)NC(=O)C1(C)CSCC(=O)N1CCCN1CCOCC1 (stereo not given)	none
O=[N+]([O-])c1ccc(C(O)C(CO)NC(=S)Nc2ccccc2)cc1 (stereo not given)	ADAM17 inh 8.8, PLCg1 inh 9.8 | ADAM10 counter inactive | ADAM17 confirm inactive | PLCg1 ctr inactive | PLCb3 confirm inactive
CCN(CC(=O)Nc1c(F)cccc1F)C(=O)Cc1csc(-c2ccccc2)n1	none
Cc1ccc(C(=O)c2cn[nH]c2-c2ccccc2O)cc1	ADAM17 inh 8.8, PLCg1 inh 14 | ADAM10 counter inactive | ADAM17 confirm inactive | PLCg1 ctr inactive | PLCb3 confirm inactive
COc1ccc(-c2cn3cccnc3n2)cc1NC(=O)C(C)C	none
CCCC[C@H]1C2CC(OC(=O)Nc3ccc(C)cc3)C(C2)[C@H]2CCCCN21 (stereo not given in full)	none
Cc1ccccc1-c1nnn(Cc2ccc(F)cc2Cl)n1	ADAM17 inh 10, PLCg1 inh 11 | ADAM10 counter inactive | ADAM17 confirm 11 | PLCg1 ctr inactive | PLCb3 confirm inactive
CS/C(=C\[N+](=O)[O-])Nc1ccc(Cl)cc1	ADAM17 inh 12, PLCg1 inh 11 | ADAM10 counter inactive | ADAM17 confirm inactive | PLCg1 ctr inactive | PLCb3 confirm inactive
C/C=C/c1ccccc1OCCCN1CCC(C(O)(c2ccccc2)c2ccccc2)CC1	ADAM17 inh 13, PLCg1 inh 13 | ADAM10 counter inactive | ADAM17 confirm 9.2 | PLCg1 ctr inactive | PLCb3 confirm inactive
CCn1nc(C)c(/C=N/NC(=S)Nc2ccc(Cl)cc2Cl)c1C	PLC-beta3 inh 12, ADAM17 inh 8.7 | ADAM10 counter inactive | ADAM17 confirm inactive | PLCg1 ctr inactive | PLCb3 confirm inactive

Assay outcomes: PubChem BioAssay, The Scripps Research Institute Molecular Screening Center
